Experiment [1] can be described thus: Quantitative High-Throughput drug screen in 47 multiple myeloma cell lines against the NCATS MIPE library collection: KMS12PE_JCRB cell viability assay (AID 1918972). Further: nearly all actives have a fitted effect of over 30% in size. The method, boiled down: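 qHTS of the MIPE 4.0 collection: 500 myeloma cells/well, 48 h drug exposure at 37C in 5% CO2, then CellTiter-Glo for 5 min at room temperature before luminescence reading.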

Experiment [2] in a line: Quantitative High-Throughput drug screen in 47 multiple myeloma cell lines against the NCATS MIPE library collection: KMS20_JCRB cell viability assay (AID 1918973). Further: nearly all actives have a fitted effect of over 45% in size. The method, boiled down: (§1)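 Myeloma cells (500 per well) were exposed to MIPE 4.0 compounds by pin transfer and incubated 48 hours at 37C, 5% CO2. Viability was read as ATP by CellTiter-Glo luminescence, normalised to DMSO (100%) and media-only (0%) wells.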

Experiment [3] is described as follows: Quantitative High-Throughput drug screen in 47 multiple myeloma cell lines against the NCATS MIPE library collection: KMS26_JCRB cell viability assay (AID 1918975). Further: nearly all actives have a fitted effect of over 45% in size. The method, boiled down:
as §1

Experiment [4] can be described thus: Quantitative High-Throughput drug screen in 47 multiple myeloma cell lines against the NCATS MIPE library collection: MMM1_PLB cell viability assay (AID 1918976). Further: nearly all actives have a fitted effect of over 35% in size. The method, boiled down: (§2)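 Viability after 48 h drug exposure was measured as ATP-dependent luminescence. Cells, 500 per well, sat at 37 °C under 5% CO2; DMSO wells set 100%, media-only wells 0%.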

A short description of experiment [5]: Quantitative High-Throughput drug screen in 47 multiple myeloma cell lines against the NCATS MIPE library collection: MOLP8_DSMZ cell viability assay (AID 1918977). Further: nearly all actives have a fitted effect of over 45% in size. The method, boiled down: as §2
Experiment [6] in a line: Quantitative High-Throughput drug screen in 47 multiple myeloma cell lines against the NCATS MIPE library collection: NCIH929_DSMZ cell viability assay (AID 1918978). Further: nearly all actives have a fitted effect of over 35% in size. The method, boiled down:
as §2

Experiment [7] in a line: Quantitative High-Throughput drug screen in 47 multiple myeloma cell lines against the NCATS MIPE library collection: OCIMY1_PLB cell viability assay (AID 1918979). Further: nearly all actives have a fitted effect of over 35% in size. The method, boiled down:
as §2

Experiment [8] is described as follows: Quantitative High-Throughput drug screen in 47 multiple myeloma cell lines against the NCATS MIPE library collection: MM1S_ATCC cell viability assay (AID 1918980). Further: nearly all actives have a fitted effect of over 45% in size. The method, boiled down: as §2
Experiment [9] is described as follows: Quantitative High-Throughput drug screen in 47 multiple myeloma cell lines against the NCATS MIPE library collection: KMS21BM_JCRB cell viability assay (AID 1918974). The conditions noted are these: ATP luminescence, 48 h; viability: at 45.8 µM (top of the series). The method, boiled down:
as §1

Records with an inconclusive call do not appear. Calls of active or inactive are those of the source. The call rests on the fitted dose curve; in most records, active means well fitted curve in the direction sought with a large enough effect; inconclusive means small, poorly fitted or top-dose-only effect, or another doubt; inactive means no such curve, though single readings can be large; an effect the other way counts as inactive or inconclusive.
Potency means the concentration at half of the fitted maximal effect.

Take `COc1cc([C@@H]2c3cc4c(cc3[C@@H](O)C3COC(=O)C32)OCO4)cc(OC)c1O` (stereo partly specified): the Potency in experiment [1] was 0.0372 µM (active); in experiment [2] it was 0.0662 µM (active); in experiment [3], 0.105 µM (active); in experiment [4] it was 0.0935 µM (active); in experiment [5], 0.418 µM (active); in experiment [6], 0.132 µM (active). Moreover, the figures for the Potency in [7] and in experiment [8] were 0.0418 µM (active) and 0.187 µM (active), respectively.

In the case of `C[C@H]([C@H](O)CCC(C)(C)O)[C@H]1CC[C@@]2(O)C3=CC(=O)[C@@H]4C[C@@H](O)[C@@H](O)C[C@]4(C)[C@@H]3CC[C@]12C`, the Potency result in experiment [1], in experiment [3], in experiment [6], in experiment [7] and in experiment [8] was “inactive” throughout. In addition, the Potency in [4] was 14.8 µM (active).

With `C1=C2CCCN[C@H]2[C@@H]2C[C@H]1[C@@H]1CCCCN1C2`, the Potency result in experiment [1], in [3], in experiment [5], in [6], in experiment [7] and in [8] was “inactive” in each case.

On to `C[C@]12CCC(=O)C(O)=C1CC[C@@H]1[C@H]3CCC(=O)[C@@]3(C)CC[C@@H]12`, for which the Potency result in experiment [1], in experiment [3], in experiment [6] and in experiment [7] was “inactive” each time. Further, in experiment [4], the Potency is 2.35 µM (active).

On to `CC[C@@H](C(N)=O)N1CCCC1=O`, for which the Potency entry in [1], in [2], in experiment [5] and in experiment [7] was “inactive” each time.

As for `CN(C)[C@@H]1C(=O)C(C(N)=O)=C(O)[C@@]2(O)C(=O)C3=C(O)c4c(O)cccc4[C@@](C)(O)[C@H]3[C@H](O)[C@@H]12`, the Potency entry in [1], in [3] and in experiment [7] was “inactive” each time. The Potency in [4] was 10.5 µM (active); in experiment [5], 11.8 µM (active); in experiment [8], 5.9 µM (active).

Regarding `CCN1CCN(C(=O)Cc2ccc(Nc3ncc(F)c(Nc4ccc(C(=O)Nc5ccccc5Cl)cc4)n3)cc2)CC1`, the Potency in experiment [1] was 1.05 µM (active); in experiment [2], 1.18 µM (active); in experiment [3], 8.33 µM (active); in experiment [5], 7.43 µM (active); in experiment [6] it was 2.64 µM (active); in [7], 7.43 µM (active). Besides, the Potency in experiment [8] was 5.9 µM (active).

With `N#C[C@H](O[C@@H]1O[C@H](CO[C@@H]2O[C@H](CO)[C@H](O)[C@H](O)[C@H]2O)[C@H](O)[C@H](O)[C@H]1O)c1ccccc1`, the Potency was 7.43 µM (active) in [1]; 18.7 µM (active) in experiment [2]; 20.9 µM (active) in [3]; 23.5 µM (active) in [4]; 23.5 µM (active) in [6]; 20.9 µM (active) in experiment [7].

Take `CC(N[C@H]1C[C@H]1c1ccccc1)c1ccc2c(c1)OCCO2` (stereo partly specified): the Potency result in [1], in experiment [6] and in experiment [7] was “inactive” each time. In addition, the Potency was 0.001 µM (active) in experiment [2] and 5.26 µM (active) in experiment [3].

For `O=C(N[C@@H](COc1ccc2[nH]c(=O)[nH]c2c1)c1ccccc1)c1cccn(Cc2ccc(F)c(F)c2)c1=O`, the Potency in [1] is 18.7 µM (active); in experiment [2], 18.7 µM (active); in experiment [8] it was 16.6 µM (active). In [5], the Potency entry was “inactive”.

On to `CC(O)=C(C#N)C(=O)Nc1cc(Br)ccc1Br`, for which the Potency is 5.9 µM (active) in experiment [1]; 6.62 µM (active) in [2]; 18.7 µM (active) in experiment [3]; 16.6 µM (active) in experiment [4]; 20.9 µM (active) in experiment [8]. For the same compound, the Potency result in experiment [6] and in experiment [7] was “inactive” throughout.

As to `COc1ccc2c(c1)CN(C)CC2c1ccc(Cl)c(Cl)c1` (stereo unspecified), the Potency was 23.5 µM (active) in [1], 4.18 µM (active) in experiment [9], 16.6 µM (active) in experiment [6] and 0.0833 µM (active) in experiment [8]. Moreover, in experiment [7], the Potency entry is “inactive”.

For `C=C1C[C@H]2[C@H]3CCC(=O)[C@@]3(C)CC[C@@H]2[C@@]2(C)C=CC(=O)C=C12`, the figures for the Potency in [1], in [9] and in [4] were 29.6 µM (active), 14.8 µM (active) and 6.62 µM (active), respectively.

Regarding `CC(C)N[C@@H]1CCn2c(=O)[nH]c3cccc(c32)[C@@H]1O`, the Potency in experiment [1] is 6.62 µM (active); in experiment [2], 10.5 µM (active); in [9], 0.833 µM (active); in experiment [3], 26.4 µM (active); in experiment [4], 18.7 µM (active); in experiment [6], 9.35 µM (active). Besides, the Potency in experiment [8] is 0.372 µM (active).

As for `Cc1c(C(=O)c2cccc3ccccc23)c2cccc3c2n1[C@H](CN1CCOCC1)CO3`, the Potency was 7.43 µM (active) in experiment [1]; 18.7 µM (active) in experiment [2]; 23.5 µM (active) in experiment [3]; 23.5 µM (active) in experiment [4]; 23.5 µM (active) in [6].

Regarding `CSCC[C@@H](NC(=O)[C@@H](Cc1ccccc1)NC(=O)CNC(=O)CNC(=O)[C@@H](N)Cc1ccc(O)cc1)C(=O)O`, the Potency entry in [1], in [2], in [3], in experiment [6], in experiment [7] and in [8] was “inactive” in each case.

For `CN1[C@H]2CC(O)C[C@H]1[C@H]1O[C@H]12` (stereo partly specified), in experiment [1], the Potency entry was “inactive”. Moreover, the Potency in experiment [2] is 11.8 µM (active); in experiment [3], 16.6 µM (active); in experiment [4], 20.9 µM (active); in experiment [5] it was 13.2 µM (active); in experiment [6], 2.64 µM (active); in experiment [8], 18.7 µM (active).

For `Cc1[nH]nc2ccc(-c3cncc(OC[C@@H](N)Cc4c[nH]c5ccccc45)c3)cc12`, the Potency result in [1] is “inactive”. Besides, the Potency is 1.18 µM (active) in experiment [2]; 1.18 µM (active) in experiment [3]; 1.18 µM (active) in experiment [4]; 0.264 µM (active) in experiment [5]; 1.05 µM (active) in experiment [6]; 1.87 µM (active) in experiment [7]. Further, in experiment [8], the Potency was 0.833 µM (active).

Consider `O=C1C=CC[C@@H]2[C@H]3CCCN4CCC[C@@H](CN12)[C@@H]34`, for which the Potency entry in experiment [1], in experiment [2] and in experiment [7] was “inactive” each time. Also, in experiment [8], the Potency is 20.9 µM (active).

In the case of `O=C(O)CNC(=O)c1c(O)c2ccccc2n(Cc2ccccc2)c1=O`, the Potency entry in experiment [1], in experiment [3], in experiment [5], in experiment [6] and in experiment [7] was “inactive” throughout.

In the case of `CN(C)NC(=O)CCC(=O)O`, the Potency result in [1], in experiment [3], in [4], in experiment [6] and in [7] was “inactive” throughout.

Regarding `C[C@@]12OC(=O)[C@]1([C@@H](O)[C@@H]1C=CCCC1)NC(=O)[C@H]2CCCl`, the Potency in experiment [1] was 0.0187 µM (active); in experiment [2], 0.0296 µM (active); in experiment [3], 0.0105 µM (active); in experiment [4] it was 0.132 µM (active); in experiment [5], 0.0053 µM (active); in [6], 0.001 µM (active). In addition, the Potency in experiment [8] is 0.0053 µM (active).

The values above are taken from PubChem BioAssay (NCATS).
